Assay outcomes from PubChem BioAssay.
Pf growth 48h: inhibits P. falciparum growth in the first generation, 48 h. P. falciparum luciferase growth in erythrocytes, 48 h. Potency, µM (titrated, usually from 28.7 µM), for inactives: top-dose activity change, negative = inhibition, actives largely listed as inhibitors. hit rate 5.9% among 310,000; note: potency is the fitted concentration of half-maximal effect; % is set by controls: 0 for no effect and ±100 for the full control effect
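Luciferase-expressing parasites in RBCs, 2% Hct / 0.1% parasitemia final; RPMI 1640 + 0.5% Albumax; 37 C, 5% CO2, one generation; luminescence read-out, lower signal = inhibition.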
Marburg entry inh: inhibitors of Marburg virus binding or cell entry. Marburg virus pseudotyped entry inhibition, cell reporter. Potency, µM (top dose mostly 37.8 µM), inactives show at the highest dose activity change, negative = inhibition, usual class: inhibitors. hit rate 1.8% among 300,000. AID 540276; calls by dose curve; tested in HEK293 cells; note: potency is the fitted concentration of half-maximal effect; % is set by controls: 0 for no effect and ±100 for the full control effect
Lassa entry inh: Lassa virus entry inhibition; Lassa virus pseudotype entry inhibition, cell reporter; Potency, µM (highest dose often 37.9 µM), inactives show at the highest dose activity change, negative = inhibition, usual class: inhibitors; hit rate 1.2% among 300,000; AID 540256; calls by dose curve; tested in HEK293 cells; note: potency is the fitted concentration of half-maximal effect; % is set by controls: 0 for no effect and ±100 for the full control effect; nearly all actives have a fitted effect of over 50% in size
Cycloheximide cs: affects cycloheximide protein synthesis inhibition readout, counter-screen; hit rate 12% among 300,000; max response, %; cell reporter, cycloheximide protein synthesis inhibition counterscreen; in the data active = max response mostly above about 13%, no sharp cut-off; inactive = mostly below about 14%; note: read at 38.3 µM for the half of the compounds with a filed dose; 0% is about no effect
Shiga inhibitor: blocks Shiga toxin action in Vero cells; Vero cells, Shiga toxin protein synthesis inhibition reporter; inhibition, % at 38.7 µM; hit rate 9.2% among 290,000; AID 2315; in the data active = inhibition mostly above about 28%, no sharp cut-off; inactive = mostly below about 43%; note: 0% is about no effect
Pf growth 96h: P. falciparum growth inhibition at 96 hour, primary screen for plastid delayed-death inhibitors. hit rate 6.9% among 320,000. AID 504834. Potency, µM (series often up to 28.7 µM), without a hit: at the top dose activity change, negative = inhibition, most hits filed as inhibitors. P. falciparum luciferase reporter growth, 96 h; note: potency is the fitted concentration of half-maximal effect; % is set by controls: 0 for no effect and ±100 for the full control effect
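Cell-based qHTS: luciferase-tagged P. falciparum in erythrocytes (2% hematocrit, 0.05% parasitemia final) incubated with compounds for 96 hours, 37 C, 5% CO2; luciferase detection reagent then added and luminescence measured.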
Starred values were filed as active, the others as inactive; i = inactive; u = inconclusive; x = no result given; [ ] = remark or other dose. This is a sample that favours compounds with a hit; in the whole collection about 19% have one here. Unless noted, calls come from the whole dose curve; as a rule, active = well fitted inhibition curve with a large enough effect; inconclusive = small, poorly fitted or top-dose-only effect, or another doubt; inactive = no such curve, though single readings can be large or run the other way.

SMILES	Pf growth 48h	Marburg entry inh	Lassa entry inh	Cycloheximide cs	Shiga inhibitor	Pf growth 96h
CC(/C=C/c1ccco1)=N/NC(=O)Cc1cccs1	20%	13%	2%	14*	-30	12%
COc1ccc(-c2cc(C(F)(F)F)nc(SCCC(=O)Nc3ccc(NC(C)=O)cc3)n2)cc1	x	0%[46.1 µM]	10%[46.1 µM]	x	x	x
S=C(NCCc1ccccc1)N/N=C/c1ccccc1Cl	18%	u	15%	11*	-10	207%
O=C(NC1CCN(Cc2ccccc2)CC1)c1ccc(Cn2c(=S)[nH]c3ccc(N4CCOCC4)cc3c2=O)cc1	u	2.8µM*	u	32*	55*	33%
Cc1nc(S(=O)(=O)N(C)Cc2ccccc2)c(C#N)c(C)c1Cl	-5%	10%	2%	-4	2	7%
CC(=O)Nc1ccc(NC(=O)CSc2nnc(NC(=O)c3ccco3)s2)cc1	8%	19%	u	-4	-10	2%
CC(C)Oc1ccc(C(=O)NCCNC(=O)c2ccco2)cc1	-11%	u	19%[46.1 µM]	29	19	-12%
CSc1ncnc2c1cnn2-c1ccc(C)cc1C	42%	-17%	26%	35*	140*	46%
Cc1ccn2cc(-c3cccc(S(=O)(=O)N4CC(C)OC(C)C4)c3)nc2c1 (centres undefined)	u	x	x	-1	4	u
COc1ccc(OC)c(NC(=O)COc2coc(CN3CCc4ccccc43)cc2=O)c1	10µM*	-5%	-6%	x	x	u
C=CCc1cc(/C=N/NC(=O)CSc2nnc(CCCc3ccc(OC)cc3)o2)cc(OC)c1O	x	6%	u	-2	-17	0.059µM*
CCOc1ccccc1C(=O)NCC(=O)OCC(=O)c1ccc2c(c1)OCCO2	19%	u	14%	6	17	u
COc1cc(C2NC(=O)C(C#N)=C(S)N2c2ccc(C)cc2)ccc1OC(C)C (centres undefined)	27%	4%	3%	11*	78*	x
CCC1CCCCN1S(=O)(=O)c1ccc2[nH]c(=O)ccc2c1 (centres undefined)	11%	x	x	1	-6	3.3µM*
CN1C2C=C3C(C#N)=C(N)C(C#N)(C#N)[C@@H](c4ccsc4)[C@@H]3C1CC2 (some centres undefined)	-16%	-20%	16%	-2	-15	x
c1csc(CNc2nc(-c3cccs3)nc3ccccc23)c1	-26%	-30%[46.1 µM]	3%	4	26	u
Cc1cc(OCc2nc(N)nc(N)c2-c2ccc(Cl)c(Cl)c2)ccc1[N+](=O)[O-]	x	u	1µM*	x	x	x
Cc1ccc2nc(-c3ccc(NC(=S)NC4CC(C)(C)NC(C)(C)C4)cc3)sc2c1	169%	u	u	12	57	375%
Cc1ccc(C(=O)Oc2ccc(Cl)c3cccnc23)cc1[N+](=O)[O-]	13µM*	u	-11%	10	-3	u
CCc1ccc(NC(=O)CCc2nnc3ccc(N4CCC5(CC4)OCCO5)nn23)cc1	u	u	3%[46.1 µM]	-2	-6	u
S=c1[nH]cc(-c2ccccc2)[nH]1	50%	x	x	39*	34*	u
COc1ccc(C2(N3CCN(c4cc(C)ccc4C)CC3)C(=O)c3ccccc3C2=O)cc1	x	-19%[46.1 µM]	-8%[46.1 µM]	x	x	x
COC(=O)CN1C(=S)N(C)C(=O)C1CC(=O)Nc1ccccc1 (centres undefined)	-7%	-8%	29%	-3	41	u
CCOC(=O)c1sc(N(Cc2ccccc2)C(=O)COC(=O)c2ccc(O)cc2)nc1C	u	u	2.1µM*	8	9	u
CC1CN(C(=O)Nc2ccc(C(=O)NCCc3ccc(Cl)cc3)cc2)c2ccccc2S1 (centres undefined)	x	12%[46.1 µM]	u	x	x	x
SMILES	Pf growth 48h	Marburg entry inh	Lassa entry inh	Cycloheximide cs	Shiga inhibitor	Pf growth 96h
COc1ccc(C(C)(C)C)cc1S(=O)(=O)n1ccnc1C	u	-3%	u	-1	-5	47%[1.15 µM]
Cc1ccc(CNC(=O)c2ccc([N+](=O)[O-])o2)cc1	u	u	u	-2	15	8.3µM*
Cc1ccc(S(=O)(=O)NCCNC(=O)c2cc(OCC(F)(F)F)ccc2OCC(F)(F)F)cc1	u	u	6%	7	-22	u
O=C(C1=C[C@H](c2ccc3c(c2)OCO3)C[C@H](OCCCCO)O1)N1CCN(Cc2ccc3c(c2)OCO3)CC1	u	x	x	6	-14	u
CCC(=NCCc1ccc(OC)c(OC)c1)C1=C(O)CC(C)(C)CC1=O	u	u	7%	-5	-7	u
O=C1c2ccccc2C(=O)N1Cc1ccc2c(c1)OCO2	10%	3%	14%	8	-18	x
C=CCOc1ccc(C(=O)Nc2ccc(OCC)cc2)cc1	0%	2%[46.1 µM]	1%[46.1 µM]	7	39	4.1µM*
